TNF necrop inh = inhibitors of TNF-alpha triggered necroptosis, primary screen, cell-based, Jurkat FADD-/-, single concentration | Jurkat FADD-/- TNF necroptosis rescue, ATP luminescence, 24 h; 0 = TNF only, 100 = no-TNF cells | activation (protection from cell death), % at 10 µM | actives 0.068% (n = 220,000);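 active = activation, meaning protection from cell death, of at least 50% relative to plate controls; inactive = activation below 50%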;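 note: necroptosis triggered by 40 ng/mL TNF-alpha added together with compound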
WT yeast gro inh = growth inhibition of WT strain, primary screen, mitochondrial fusion inhibitor project, WT and mutant strains, chemical genetic | mitochondrial fusion phenotypic screen | inhibition, % at 10 µM | actives 2.1% (n = 190,000) | AID 1362, 2008; in the data active = inhibition above about 58%; tested in S. cerevisiae
PKD1 inh = inhibitors of human PKD1 kinase, biochemical, fluorescence polarization; actives 0.056% (n = 200,000); PKD1 kinase fluorescence polarization assay; Serine/threonine-protein kinase D1 (Homo sapiens), Q15139; inhibition, % (test concentration not listed); in the data active = inhibition above about 50%
zVAD death inh = inhibitors of zVAD-triggered necroptosis, primary screen, L929 cells | L929 zVAD necroptosis rescue, ATP luminescence, 24 h; with zVAD 60 µM | viability rescue, % at 10 µM | actives 0.38% (n = 220,000);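 active = activation, scaled between plate controls, above about 75%, limit read from the data; inactive = activation under that limit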;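 note: 0% = zVAD with DMSO and 100% = DMSO alone without zVAD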
PERK inhibitor = block of dimerizer-induced PERK translation repression, primary screen, PERK inhibitor project, CHO PERK-DD cells, SEAP luminescence, HTS; CHO PERK-DD fusion, SEAP luminescence translation reporter; inhibition, % at 5.6 µM; actives 0.17% (n = 220,000); AID 1416, 2008;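 active = inhibition above the mean inhibition of all tested compounds plus 3 SD, set separately per screening campaign, cut at about 2.9% in these data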;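 note: PERK kinase domain activated by AP20187 dimerizer at 100 nM; 0% = DMSO with dimerizer and 100% = rapamycin at 8.4 µM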
Redox H2O2 prof = compounds producing H2O2 with reducing agent – biochemical, NIH compound library profiling, artefact control for MLSCN library redox annotation, primary screen. DTT-dependent redox cycling H2O2, phenol red/HRP absorbance; 100% = 100 µM peroxide control, 0% = buffer. activation, % at 10 µM. actives 0.03% (n = 200,000);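 active = activation of at least 50% relative to the plate's high and low controls in the primary single-dose screen; inactive = activation below 50%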;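 note: compound incubated with DTT at 0.8 mM final as the reducing agent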
* marks the source's active call; other numbers are inactive results; . = no result given. In the library only some 2.4% were active in any assay of this set; here they are far more common.

SMILES | TNF necrop inh | WT yeast gro inh | PKD1 inh | zVAD death inh | PERK inhibitor | Redox H2O2 prof
N/C(=N\N=C\c1ccc([N+](=O)[O-])cc1)c1nonc1N | 2 | . | . | 1 | 3.4* | .
CCNC(=S)N/N=C/c1cccc(/C=N/NC(=S)NCC)c1 | -1 | 2 | 1 | 2 | 0 | 0
O=[N+]([O-])c1ccc(N/N=C\c2cccn2-c2ccccc2)nc1 | 7 | 61* | -10 | 2 | 0 | -2
FC(F)Sc1ccc(NC(=S)NCc2ccccc2)cc1 | -1 | 60* | 12 | 2 | 0 | -2
COc1ccc(-c2nnc(Nc3ccc(CC(N)=O)cc3)c3ccccc23)cc1 | -5 | -3 | 6 | 41 | 1 | 1
CCCCn1c(-c2csc3c2CCC(C)C3)n[nH]c1=S (stereo not drawn) | -4 | 76* | 0 | 1 | 0 | -4
CCc1ccccc1NC(=O)CN(C)C(=O)CSc1nn(-c2ccc(F)cc2)c(=S)s1 | 0 | 4 | -2 | 0 | 0 | 1
CCOc1ccc(NC(=S)NCCCc2ccccc2)cc1 | -1 | 70* | -5 | 3 | 1 | 0
N#Cc1ncc(Cl)c2ccccc12 | -1 | . | . | 0 | 0 | .
Cc1nsc(N)c1C(=O)O | 1 | . | . | 0 | 3.4* | .
C#Cc1ccc([C@@H]2C=C(C(=O)OCC=C)O[C@H](OCCCCO)C2)cc1 | 3 | -27 | 8 | 1 | 1 | 0
O=C(Nc1ccccc1[N+](=O)[O-])c1cccnc1Cl | 2 | 6 | 0 | 1 | 0 | 0
CN1C(=O)c2ccccc2Sc2ccc(NC(=O)N3CCCC3)cc21 | 2 | 79* | 11 | 1 | -1 | 3
O=C(O)c1ccc(-c2ccccc2C(F)(F)F)o1 | 0 | 22 | -2 | 0 | 0 | 2
COc1cc(OC)cc(-c2cc(NC(C)=O)n[nH]2)c1 | 0 | 10 | -5 | 43 | 1 | -2
CCCC1CC(C)(c2csc(Nc3ccc(OCC)cc3)n2)OC1=O (stereo not drawn) | -5 | 69* | -1 | 0 | 0 | 0
Cn1c(=O)c(C(=O)COC(=O)c2cc(C(F)(F)F)nc3ccccc23)c(N)n(Cc2ccccc2)c1=O | 1 | 35 | 6 | 0 | -1 | 0
Cc1ccc(NNC(=O)Nc2ccc(Cl)cc2)nn1 | -1 | . | . | 0 | 0 | .
Oc1ccc(O)c(-c2cnns2)c1 | -12 | -12 | -2 | 0 | 1 | 0
CCCCCNC(=O)c1c[nH]c2ccc(S(=O)(=O)N3CCC4(CC3)OCCO4)cc2c1=O | 5 | 7 | 3 | . | 0 | -1
Nn1c(SCC(=O)Nc2ccc3c(c2)OCO3)nnc1C(F)(F)F | -1 | -1 | 1 | 0 | 0 | -1
Cc1ccc(SCc2cn3c(C)csc3n2)cc1 | 1 | 74* | -3 | 0 | 1 | 0
Cc1ccc2cc(CN(C(=O)c3ccco3)c3ccccc3C)c(=O)[nH]c2c1 | -2 | 96* | 2 | 0 | 0 | -1
Cc1nc(N2CCOCC2)c2c(C)c(C(=O)Nc3ccccc3C(F)(F)F)sc2n1 | 2 | 20 | -8 | 0 | 1 | 1
O=[N+]([O-])c1ccccc1/C=N/n1c(C2CCCCC2)n[nH]c1=S | 1 | 58* | 18 | 1 | 0 | 0
N#CCC(=O)N/N=C/c1ccc(Cl)cc1 | 1 | . | . | 0 | 1 | .
Cc1ccc(NC(=O)C2(c3ccccc3)CC2(Cl)Cl)cc1C (stereo not drawn) | 0 | 73* | 8 | 1 | 1 | 4
COC(=O)CNC(=O)CNC(=O)c1nn(-c2ccc(OC)c(Cl)c2)c(=O)c2ccccc12 | -3 | 76* | -9 | 0 | -1 | -8
Cc1sc2ncnc(SCC(=O)NC(=O)c3cccn3C)c2c1C | 1 | 12 | -7 | 0 | -1 | -3

High-throughput results: PubChem, several laboratories
